{"source": "PubChem BioAssay (EPA / NIEHS)", "note": "Activity calls are given as the source filed them. How the source made its calls: active means hit-call score of the fitted dose curve at least 0.9, where 1 is the maximum; inactive means score below 0.9."}
{"assay": "BSK_MyoF_SRB: Viability Assessment in the BioMAP Diversity Plus: MyoF Assay (AID 2284267)", "conditions": "primary human lung fibroblasts", "experimental": "BSK_MyoF is a cell-based, multiplexed-readout assay that uses lung fibroblasts, […], with measurements taken at 24 hours after chemical dosing in a microplate: 96-well plate.BSK_MyoF_SRB is an assay component measured in the BSK_MyoF assay. It measures 0.1% sulforhodamine related to cell death using Sulforhodamine staining technology.Data from the assay component BSK_MyoF_SRB was analyzed at the endpoint, BSK_MyoF_SRB, in the positive analysis fitting direction relative to DMSO as the negative control and baseline of activity. Using a type of viability reporter, gain or loss-of-signal activity can be used to understand protein changes. To generalize the intended target to other relatable targets, this assay endpoint is annotated to the 'cell morphology' intended target family, where the subfamily is 'cell conformation'.\nThe levels of cell surface (or secreted, indicated by the prefix \"s\") biomarker endpoints were measured by ELISA. Overt cytotoxicity to cells in confluent adherent cultures (all systems other than the BT system) was assessed by measuring total protein levels using sulforhodamine B (SRB) staining in parallel cultures at the time of biomarker measurements, indicated as SRB endpoints. For proliferation assays for adherent cell types, individual cell types are cultured at sub-confluence and relative cell numbers quantified by SRB staining at time points optimized for each system (48 h: 3C and CASM3C systems; 72 h: BT and HDF3CGF systems; 96 h: SAg system). SRB was performed by staining cells with 0.1% SRB after fixation with 10% TCA and reading wells at 560 nm.Viability and proliferation of PBMC (T cells) was quantified by Alamar Blue reduction for the SAg and BT systems. For PBMC viability (referred to as PBMC Cytotoxicity within the assay endpoint names), cells were plated (75,000/well in a 96-well plate) and then chemical samples added for 1 h before addition of activators, SEB and TSST-1 (20 ng/mL final concentration each). Cells were incubated for 90 h. Then, Alamar Blue (20 uL/well) (Invitrogen, Cat DAL1100) was added for 6 h, and the plates were read with a fluorescence microplate reader at 546/580 nm (excitation/emission). For PBMC proliferation, cells were plated and activated as above but incubated for only 16 h prior to addition of Alamar Blue. Plates were read after 6 h."}
{"smiles": "c1ccc2sc(SNC3CCCCC3)nc2c1", "outcome": "inactive"}
{"smiles": "Cc1cc(Cl)ccc1N", "outcome": "inactive"}
{"smiles": "c1ccc(-c2cccc(-c3ccccc3)c2)cc1", "AC50": "22.5 µM (active)"}
{"smiles": "Cc1ccc2nc3sc(=O)sc3nc2c1", "outcome": "inactive"}
{"smiles": "Cc1cccc(OP(=O)(Oc2cccc(C)c2)Oc2cccc(C)c2)c1", "outcome": "inactive"}
{"smiles": "Nc1c(Oc2ccccc2)cc(O)c2c1C(=O)c1ccccc1C2=O", "outcome": "inactive"}
{"smiles": "CCOC(=O)CCN(SN(C)C(=O)Oc1cccc2c1OC(C)(C)C2)C(C)C", "outcome": "inactive"}
{"smiles": "Oc1c(Br)cc(Br)cc1Br", "outcome": "inactive"}
{"smiles": "CCOP(=S)(OCC)SCS(=O)(=O)C(C)(C)C", "outcome": "inactive"}
{"smiles": "O=S(=O)(c1ccc(Cl)cc1)c1cc(Cl)c(Cl)cc1Cl", "outcome": "inactive"}
{"smiles": "Cc1ccc(OP(=O)(Oc2ccc(C)cc2C)Oc2ccc(C)cc2C)c(C)c1", "outcome": "inactive"}
{"smiles": "CCC(C)(C#N)N=NC(C)(C#N)CC", "note": "(stereo not given)", "outcome": "inactive"}
{"smiles": "COCC(=O)N(c1c(C)cccc1C)[C@H](C)C(=O)OC", "outcome": "inactive"}
{"smiles": "[Cl][Sn]([c]1ccccc1)([c]1ccccc1)[c]1ccccc1", "AC50": "1.36 µM (active)"}
{"smiles": "CC(C)(COCC1CO1)COCC1CO1", "note": "(stereo not given)", "outcome": "inactive"}
{"smiles": "OC(Cc1ccccc1Cl)(Cn1[nH]cnc1=S)C1(Cl)CC1", "note": "(stereo not given)", "AC50": "32.2 µM (active)"}
{"smiles": "Cc1cc(Cl)ccc1OC(C)C(=O)O", "note": "(stereo not given)", "outcome": "inactive"}
{"smiles": "C[C@]12CC[C@@H](O)C[C@@H]1CC[C@@H]1[C@@H]2CC[C@]2(C)C(=O)CC[C@@H]12", "outcome": "inactive"}
{"smiles": "CCOP(=O)(OCC)OC(=CCl)c1ccc(Cl)cc1Cl", "AC50": "30.4 µM (active)"}
{"smiles": "Oc1cccc(-c2ccccc2)c1", "AC50": "31.1 µM (active)"}
{"smiles": "O=[N+]([O-])c1ccc(Nc2ccccc2)cc1", "outcome": "inactive"}
{"smiles": "OC(Cc1ccccc1Cl)(Cn1cncn1)C1(Cl)CC1", "note": "(stereo not given)", "outcome": "inactive"}
{"smiles": "O=C(O)COc1cc(Cl)c(Cl)cc1Cl", "outcome": "inactive"}
{"smiles": "Cc1c([N+](=O)[O-])c(C)c([N+](=O)[O-])c(C(C)(C)C)c1[N+](=O)[O-]", "outcome": "inactive"}
{"smiles": "C=CC(Cl)CCl", "note": "(stereo not given)", "AC50": "9.58 µM (active)"}
{"smiles": "N#CCCC(Br)(C#N)CBr", "note": "(stereo not given)", "AC50": "14.1 µM (active)"}
{"smiles": "Cc1ccccc1OP(=O)(Oc1ccccc1C)Oc1ccccc1C", "AC50": "12.8 µM (active)"}
{"smiles": "CCOP(=S)(OCC)OP(=S)(OCC)OCC", "outcome": "inactive"}
{"smiles": "CC(C)(C)c1cc([N+](=O)[O-])cc(C(C)(C)C)c1O", "outcome": "inactive"}
{"smiles": "CCN(CC)C(=O)C(Cl)=C(C)OP(=O)(OC)OC", "outcome": "inactive"}
{"smiles": "Cc1cc(C(C)(C)c2ccc(O)c(C)c2)ccc1O", "AC50": "13.7 µM (active)"}
{"smiles": "CCCCCCCCCCCCN(C)C", "outcome": "inactive"}
{"smiles": "O=S(=O)(C(Cl)(Cl)Cl)C(Cl)(Cl)Cl", "AC50": "3.81 µM (active)"}
{"smiles": "CC(C)=CC1C(C(=O)OCc2cccc(Oc3ccccc3)c2)C1(C)C", "note": "(stereo not given)", "outcome": "inactive"}
{"smiles": "Cc1ccccc1OP(=O)(Oc1ccccc1)Oc1ccccc1", "AC50": "20 µM (active)"}
{"smiles": "O=C1C=CC(=O)c2ccccc21", "AC50": "4.69 µM (active)"}
{"smiles": "CCOC(=O)C(SP(=S)(OC)OC)c1ccccc1", "note": "(stereo not given)", "outcome": "inactive"}
{"smiles": "O=[N+]([O-])c1cccc2ccccc12", "outcome": "inactive"}
{"smiles": "CCOC(=O)CC(=O)CCl", "outcome": "inactive"}
{"smiles": "CC(C=O)Cc1ccc2c(c1)OCO2", "note": "(stereo not given)", "outcome": "inactive"}
